In the supplement of paper PMC12282887:
± gives the standard deviation of the averaged measurements.

System: E. coli BW25113 marRABp lux reporter
Assay: promoter activity interaction Z-score (Lux/OD deviation from empty-vector control); higher = stronger promoter induction by the compound
Method: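 E. coli BW25113 (wild type or ΔmarA/ΔsoxS/Δrob) carrying pTU175 luxCDABE promoter reporters was grown in LB in 384-well plates at 37°C with each of 94 compounds at 4 two-fold concentrations, in biological duplicates. Luminescence and OD600 were read every 30 min for 12 h and integrated as AUC over 8 h (0-8 h WT, 1-9 h mutants). Lux AUC was divided by OD AUC; the interaction score is the residual of a Huber robust fit of each promoter against the empty-vector control, then Z-transformed per promoter.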

CNC(C)C1CCC(N)C(OC2C(N)CC(N)C(OC3OCC(C)(O)C(NC)C3O)C2O)O1 (centres undefined) [Gentamicin]
promoter activity interaction Z-score (0.13 µg/ml, genetic background: wild type): -0.229 ± 0.24 | promoter activity interaction Z-score (0.13 µg/ml, genetic background: ΔmarA): -0.193 ± 0.19 | promoter activity interaction Z-score (0.13 µg/ml, genetic background: Δrob): -0.0111 ± 0.062 | promoter activity interaction Z-score (0.13 µg/ml, genetic background: ΔsoxS): 0.027 ± 0.11 | promoter activity interaction Z-score (0.26 µg/ml, genetic background: wild type): -0.22 ± 0.026 | promoter activity interaction Z-score (0.26 µg/ml, genetic background: ΔmarA): -0.108 ± 0.19 | promoter activity interaction Z-score (0.26 µg/ml, genetic background: Δrob): -0.0765 ± 0.087 | promoter activity interaction Z-score (0.26 µg/ml, genetic background: ΔsoxS): 0.17 ± 0.086 | promoter activity interaction Z-score (0.52 µg/ml, genetic background: wild type): 0.575 ± 0.65 | promoter activity interaction Z-score (0.52 µg/ml, genetic background: ΔmarA): 0.543 ± 0.31 | promoter activity interaction Z-score (0.52 µg/ml, genetic background: Δrob): 0.678 ± 1 | promoter activity interaction Z-score (0.52 µg/ml, genetic background: ΔsoxS): 0.166

NC1CONC1=O (centres undefined) [Cycloserine D]
promoter activity interaction Z-score (1 µg/ml, genetic background: wild type): -0.0783 ± 0.12 | promoter activity interaction Z-score (1 µg/ml, genetic background: ΔmarA): -0.137 ± 0.057 | promoter activity interaction Z-score (1 µg/ml, genetic background: Δrob): -0.172 ± 0.25 | promoter activity interaction Z-score (1 µg/ml, genetic background: ΔsoxS): -0.158 ± 0.078 | promoter activity interaction Z-score (1.9 µg/ml, genetic background: wild type): -0.121 ± 0.15 | promoter activity interaction Z-score (1.9 µg/ml, genetic background: ΔmarA): 0.00534 ± 0.14 | promoter activity interaction Z-score (1.9 µg/ml, genetic background: Δrob): -0.0886 ± 0.21 | promoter activity interaction Z-score (1.9 µg/ml, genetic background: ΔsoxS): 0.0634 ± 0.045 | promoter activity interaction Z-score (3.8 µg/ml, genetic background: wild type): -0.109 ± 0.06 | promoter activity interaction Z-score (3.8 µg/ml, genetic background: ΔmarA): -0.119 ± 0.032 | promoter activity interaction Z-score (3.8 µg/ml, genetic background: Δrob): -0.11 ± 0.062 | promoter activity interaction Z-score (3.8 µg/ml, genetic background: ΔsoxS): -0.153 ± 0.013 | promoter activity interaction Z-score (7.7 µg/ml, genetic background: wild type): -0.273 ± 0.016 | promoter activity interaction Z-score (7.7 µg/ml, genetic background: ΔmarA): -0.299 ± 0.099 | promoter activity interaction Z-score (7.7 µg/ml, genetic background: Δrob): 0.163 ± 0.27 | promoter activity interaction Z-score (7.7 µg/ml, genetic background: ΔsoxS): -0.0525 ± 0.2

C[C@]12CC[C@@H]3c4ccc(O)cc4CC[C@H]3[C@@H]1CC[C@@H]2O [Estradiol]
promoter activity interaction Z-score (17 µg/ml, genetic background: wild type): 0.0618 ± 0.2 | promoter activity interaction Z-score (17 µg/ml, genetic background: ΔmarA): -0.313 ± 0.021 | promoter activity interaction Z-score (17 µg/ml, genetic background: Δrob): -0.258 ± 0.042 | promoter activity interaction Z-score (17 µg/ml, genetic background: ΔsoxS): -0.0159 ± 0.095 | promoter activity interaction Z-score (34 µg/ml, genetic background: wild type): -0.352 ± 0.0081 | promoter activity interaction Z-score (34 µg/ml, genetic background: ΔmarA): -0.312 ± 0.088 | promoter activity interaction Z-score (34 µg/ml, genetic background: Δrob): -0.348 ± 0.044 | promoter activity interaction Z-score (34 µg/ml, genetic background: ΔsoxS): 0.0387 ± 0.037 | promoter activity interaction Z-score (68.1 µg/ml, genetic background: wild type): -0.254 ± 0.14 | promoter activity interaction Z-score (68.1 µg/ml, genetic background: ΔmarA): -0.263 ± 0.18 | promoter activity interaction Z-score (68.1 µg/ml, genetic background: Δrob): -0.158 ± 0.23 | promoter activity interaction Z-score (68.1 µg/ml, genetic background: ΔsoxS): -0.162 ± 0.022 | promoter activity interaction Z-score (136.2 µg/ml, genetic background: wild type): -0.478 ± 0.16 | promoter activity interaction Z-score (136.2 µg/ml, genetic background: ΔmarA): -0.488 ± 0.082 | promoter activity interaction Z-score (136.2 µg/ml, genetic background: Δrob): -0.392 ± 0.36 | promoter activity interaction Z-score (136.2 µg/ml, genetic background: ΔsoxS): 0.155 ± 0.22
